Experimental findings from PubChem BioAssay (Tox21) are described below.

Values without a mark were called inactive. Records with an inconclusive call do not appear. Calls of active or inactive are those of the source. Unless noted, the call rests on the fitted dose curve; in most records, active means well fitted curve in the direction sought with a large enough effect in the repeat runs; inconclusive means weak or mixed curves; inactive means no such curve, though single readings can be large; an effect the other way counts as inactive or inconclusive.

The nature of test [1]: qHTS assay for small molecule agonists of the p53 signaling pathway - cell viability (AID 651633; calls by dose curve; further: nearly all actives have a fitted effect of over 30% in size; further: potency means the concentration at half of the fitted maximal effect). The method, boiled down: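 p53RE-bla cells, seeded at 4,000 per well and rested 5 h at 37 C/5% CO2, received compounds in DMSO for 16 h at 37 C. CellTiter-Glo was then added, and luminescence was read after 30 min at room temperature to gauge cytotoxicity.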
Test [2] in a line: qHTS assay for small molecules that induce genotoxicity in human embryonic kidney cells expressing luciferase-tagged ATAD5 - cell viability (AID 651634; calls by dose curve; further: nearly all actives have a fitted effect of over 25% in size; further: potency means the concentration at half of the fitted maximal effect). The method, boiled down:
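Cytotoxicity counter-readout: after 15.5 hr compound treatment at 37C, live-cell protease activity in ATAD5-luciferase HEK293T cells measured by CellTiter-Fluor fluorescence, 30 min development at 37C.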

Test [3] can be described thus: qHTS assay for small molecule disruptors of the mitochondrial membrane potential - cell viability (AID 720634; calls by dose curve; further: nearly all actives have a fitted effect of over 20% in size; further: potency means the concentration at half of the fitted maximal effect). The method, boiled down:
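Cytotoxicity was quantified from ATP content by CellTiter-Glo luminescence in the same wells as the MMP dye read-out. HepG2 (2,000 cells/well) were plated overnight and exposed to compounds for 1 hr at 37 C.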

A short description of test [4]: qHTS assay for small molecule disruptors of the mitochondrial membrane potential (AID 720635). Further: potency means the concentration at half of the fitted maximal effect. The gist of the method:
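HepG2 cells (2,000/well) attached overnight at 37C, then took compound for 1 hr at 37C, 5% CO2. Mito-MPS dye was added for 30 min; fluorescence was read at 490/535 nm (monomers) and 540/590 nm (aggregates).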

Test [5] can be described thus: qHTS assay to test for compound auto fluorescence at 535 nm (green) in HepG2 cells (AID 720675).
A short description of test [6]: qHTS assay to test for compound auto fluorescence at 460 nm (blue) in HEK293 cells (AID 720678). The method, boiled down:
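Auto fluorescence in the blue band was quantified as triamterene equivalency. HEK293 cells were seeded at 2,000/well, dosed after a 4-5 hr attachment, and kept overnight at 37C before the 405/460 nm reading.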

Test [7] can be described thus: qHTS assay to test for compound auto fluorescence at 590 nm (red) in HEK293 cells (AID 720679). The method, boiled down:
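Autofluorescence equivalency to Rose Bengal sodium, 540/590nm, in HEK293 cells exposed overnight to 23 nL compound per well.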

The nature of test [8]: qHTS assay for small molecules that induce genotoxicity in human embryonic kidney cells expressing luciferase-tagged ATAD5 (AID 651632). Further: nearly all actives have a fitted effect of over 15% in size. The method, boiled down:
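A rise in luciferase signal from ATAD5-tagged HEK293T cells marks genetic stress. Cells were exposed to compounds for 16 hr at 37C, 5% CO2, then luciferase was quantified after a 30 min room-temperature incubation with Amplite.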

A short description of test [9]: qHTS assay to test for compound auto fluorescence at 590 nm (red) in HepG2 cells (AID 720674). The gist of the method:
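Compound auto-fluorescence is scored relative to Rose Bengal sodium, measured at 540/590 nm in live HepG2 cultures after 1 hr compound contact (37 C, 5% CO2).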
On the % scale 0 is the no-effect control and ±100 the full control effect.

For `O=C(O)CN(CCN(CC(=O)O)CC(=O)O)CCN(CC(=O)O)CC(=O)O`, the Potency entry in test [1], in test [2], in [3] and in [4] was “inactive” each time. Besides, the result in test [5], in test [6] and in test [7] was inactive.
Turning to `NC1=NCC2c3ccccc3Cc3ccccc3N12` (stereo not given), the Potency entry in test [1], in test [2], in [3] and in test [4] was “inactive” throughout. The compound was called inactive in test [5], in test [6] and in test [7].
As for `CC1=NN(c2cc(Cl)c(S(=O)(=O)O)cc2Cl)C(=O)C1N=Nc1ccc(S(=O)(=O)O)cc1` (stereo not given), the Potency result in test [8], in test [1], in test [3] and in [4] was “inactive” each time. Moreover, the compound was called inactive in test [9], in [5], in test [6] and in test [7].
In the case of `CC1=C(CC(=O)O)c2cc(F)ccc2/C1=C\c1ccc(S(C)(=O)=O)cc1`, the Potency entry in test [8], in test [2] and in test [3] was “inactive” each time. For the same compound, the outcome in test [5], in test [6] and in test [7] was inactive.
In the case of `O=[N+]([O-])c1nccn1CO[C@@H](CO)[C@H](O)CO`, the Potency result in [1], in test [2], in test [3] and in test [4] was “inactive” each time. For the same compound, the call in [9], in [5], in test [6] and in test [7] was inactive.
As to `O=C(CC(=O)C(F)(F)F)c1ccccc1`, the Potency entry in test [8] and in test [1] was “inactive” in each case. The Potency in test [4] was 15.6 µM (active). Further, the compound was called inactive in test [9], in [5], in [6] and in [7].
Consider `CCOC(=O)COc1ccc2c(c1)CC(NCC(O)c1cccc(Cl)c1)CC2` (stereo not given), for which the Potency result in test [8], in test [2] and in test [3] was “inactive” each time. Also, the call in [5], in test [6] and in [7] was inactive.
Take `Oc1ccccc1F`: the Potency result in [2], in test [3] and in [4] was “inactive” each time. The result in test [9], in test [5], in test [6] and in [7] was inactive.
On to `CCCCC(CC)COC(=O)COc1cc(Cl)c(Cl)cc1Cl` (stereo not given), for which the Potency result in test [1], in test [2] and in test [3] was “inactive” each time. Besides, the outcome in test [9], in test [5], in test [6] and in test [7] was inactive.
`CCN(CCCc1ccccc1)CCCc1ccccc1`: the Potency result in [1], in test [2] and in test [3] was “inactive” each time. In addition, in test [5], the fluorescence, % of fluorescein control is -0.0397% [at 18.6 µM]. Further, the fluorescence, % of triamterene in test [6] was 0.0775% [at 18.6 µM]. Also, the fluorescence, % of fluorescent control in test [7] is -0.195% [at 18.6 µM].
Regarding `CCCCCCOc1ccc(N)cc1`, the Potency entry in [1], in test [2] and in test [3] was “inactive” in each case. In addition, the compound was classed as inactive in [5], in [6] and in [7].
Consider `O=C(O)[C@@H](O)[C@H](O)[C@H](O)[C@@H](O)C(=O)O`, for which the Potency result in test [1], in [2], in [3] and in test [4] was “inactive” in each case. Moreover, the compound was called inactive in [9], in [5], in test [6] and in test [7].
Turning to `CCN(CC)CCOc1ccc(Cc2ccccc2)cc1`, the Potency result in test [2] and in test [3] was “inactive” in each case. Further, the compound was classed as inactive in test [9], in test [5], in test [6] and in test [7].
For `O=c1[nH]c(=O)n([C@H]2C[C@H](O)[C@@H](CO)O2)cc1C(F)(F)F`, the Potency result in test [8], in test [2] and in [3] was “inactive” throughout. Moreover, the call in test [9], in [5], in test [6] and in test [7] was inactive.
In the case of `Cc1cc2c(s1)Nc1ccccc1N=C2N1CCN(C)CC1`, the Potency entry in test [8], in test [1], in [3] and in [4] was “inactive” in each case. Moreover, the call in test [9], in test [5], in test [6] and in test [7] was inactive.
Take `COc1ccc2nc(NC(=O)Nc3ccccc3)sc2c1`: the Potency result in [1] and in test [2] was “inactive” throughout. Further, the Potency in test [3] was 6.68 µM (active); in test [4], 1.19 µM (active). The compound was classed as inactive in test [9], in test [5], in test [6] and in test [7].
Regarding `O=C1CCCCCCCCCCC(=O)OCCO1`, the Potency in test [1] was 54.5 µM (active); in test [4], 27.3 µM (active). For the same compound, the Potency entry in test [2] is “inactive”. The result in test [9], in test [5], in test [6] and in [7] was inactive.
On to `O=C1Nc2ccc([N+](=O)[O-])cc2C1=O`, for which the Potency entry in [8] and in [1] was “inactive” in each case. For the same compound, in test [4], the Potency was 68.5 µM (active). For the same compound, the outcome in [9], in test [5], in test [6] and in test [7] was inactive.
As to `CC(C)=CCCC(C)CCOC=O` (stereo not given), the Potency entry in test [8] and in [1] was “inactive” each time. In addition, the Potency in test [2] is 54.5 µM (active). The outcome in test [5], in test [6] and in [7] was inactive.
Regarding `CCCCNc1ccc(C(=O)OCCN(CC)CC)cc1`, the Potency result in test [1], in test [2], in test [3] and in [4] was “inactive” in each case. Further, the compound was classed as inactive in test [5], in [6] and in [7].
Turning to `CN1CCN(C2=Nc3cc(F)ccc3Cc3ccccc32)CC1`, the Potency entry in test [1], in test [2] and in test [3] was “inactive” each time. The result in test [9], in [5], in test [6] and in [7] was inactive.
`CCOc1ccc(NS(=O)(=O)c2ccc(N)cc2)nn1`: the Potency result in test [1], in test [2], in test [3] and in test [4] was “inactive” each time. Further, the result in test [9], in test [5], in test [6] and in test [7] was inactive.
As to `CN1C(=O)CC(c2ccccc2)C1=O` (stereo not given), the Potency result in test [1], in [2] and in test [3] was “inactive” each time. In addition, the compound was called inactive in test [5], in test [6] and in test [7].
Regarding `C=O`, the Potency entry in [1], in test [2] and in [3] was “inactive” throughout. The outcome in test [9], in [5], in test [6] and in test [7] was inactive.
On to `CC(C)(C)C1CCCCC1=O` (stereo not given), for which the Potency entry in test [2] and in [3] was “inactive” throughout. In addition, the call in test [9], in test [5], in test [6] and in test [7] was inactive.
As for `O=C(Cl)c1cccc([N+](=O)[O-])c1`, the Potency entry in test [1], in test [3] and in test [4] was “inactive” throughout. Moreover, the result in [9], in [5], in test [6] and in [7] was inactive.
